# Compound activity: PubChem, National Center for Advancing Translational Sciences (NCATS)
# Sampled rows, rich in hits. Any-hit rate of the full collection: about 15%.
# TDP1 cell CPT: qHTS for Inhibitors of human tyrosyl-DNA phosphodiesterase 1 (TDP1): qHTS in cells in presence of CPT. chicken DT40 Tdp1-/-;hTDP1 cells + 20 nM CPT, ATP luminescence, 48 h. 420,000 compounds, 12% hits. Potency, µM (titrated, usually from 46.2 µM), inactives show at the highest dose activity change, negative = growth inhibition, hits mostly inhibitors. AID 686979, 2013; note: nearly all actives have a fitted effect of over 55% in size
#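 Cell growth measured by CellTiter-Glo luminescence after a minimum 48 h, 37 C compound exposure with 20 nM CPT in Tdp1-knockout DT40 cells stably expressing hTDP1, seeded 400/well; qHTS titration format.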
# TDP1 cell noCPT: qHTS for Inhibitors of human tyrosyl-DNA phosphodiesterase 1 (TDP1): qHTS in cells in absence of CPT | DT40 Tdp1-/- hTDP1 cells, no CPT, ATP luminescence, 48 h | Potency, µM (titrated, usually from 46.2 µM), for the others: at the highest dose activity change, negative = growth inhibition, most hits filed as inhibitors | 420,000 compounds, 15% hits | AID 686978, 2013; note: nearly all actives have a fitted effect of over 55% in size
#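 Camptothecin absent (DMSO only). Human TDP1-complemented DT40 knockout cells, 400 cells/well, 37 °C for minimum 48 hr; ATP measured via CellTiter-Glo, 30 min dark incubation, luminescence.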
# Gal4-VP16 FLuc: VP16 counterscreen qHTS for inhibitors of ROR gamma transcriptional activity; Drosophila S2 Gal4-VP16 UAS-luciferase, luminescence, 20 h; AID 2546, 2010; 310,000 compounds, 3.5% hits; Potency, µM (top dose mostly 53.6 µM), inactives show at the highest dose activity, negative = inhibition, most hits filed as inhibitors;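 note: Gal4-VP16 expression switched on by copper sulfate through the metallothionein promoter; nearly all actives have a fitted effect of over 50% in size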
# 12-LOX inh: Primary qHTS assay for inhibitors of human arachidonate 12S-lipoxygenase (ALOX12): Round 2 | purified 12hLO, xylenol orange hydroperoxide absorbance | 580,000 compounds, 1.1% hits | Polyunsaturated fatty acid lipoxygenase ALOX12 (Homo sapiens), P18054 | Potency, µM (titrated, usually from 108 µM), inactives show at the top dose activity change, negative = inhibition, usual class: inhibitors
#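 Hydroperoxide product was detected by ferrous iron/xylenol orange as the 573 to 405 nm absorbance ratio. Arachidonic acid at 40 uM (final) was turned over for 30 min at room temperature by 150 nM human 12hLO, pH 7.0 Hepes buffer, after 15 min compound preincubation.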
# RORgamma inh: qHTS for inhibitors of ROR gamma transcriptional activity. Nuclear receptor ROR-gamma (Mus musculus), P51450. Potency, µM (series often up to 53.6 µM), inactives show at the top dose activity change, negative = inhibition, most hits filed as inhibitors. Drosophila S2 Gal4-RORgamma UAS-luciferase reporter, 20 h. 310,000 compounds, 5.4% hits; note: nearly all actives have a fitted effect of over 60% in size
# Target sequence (P51450 whole entry, looked up, the tested form may be a part): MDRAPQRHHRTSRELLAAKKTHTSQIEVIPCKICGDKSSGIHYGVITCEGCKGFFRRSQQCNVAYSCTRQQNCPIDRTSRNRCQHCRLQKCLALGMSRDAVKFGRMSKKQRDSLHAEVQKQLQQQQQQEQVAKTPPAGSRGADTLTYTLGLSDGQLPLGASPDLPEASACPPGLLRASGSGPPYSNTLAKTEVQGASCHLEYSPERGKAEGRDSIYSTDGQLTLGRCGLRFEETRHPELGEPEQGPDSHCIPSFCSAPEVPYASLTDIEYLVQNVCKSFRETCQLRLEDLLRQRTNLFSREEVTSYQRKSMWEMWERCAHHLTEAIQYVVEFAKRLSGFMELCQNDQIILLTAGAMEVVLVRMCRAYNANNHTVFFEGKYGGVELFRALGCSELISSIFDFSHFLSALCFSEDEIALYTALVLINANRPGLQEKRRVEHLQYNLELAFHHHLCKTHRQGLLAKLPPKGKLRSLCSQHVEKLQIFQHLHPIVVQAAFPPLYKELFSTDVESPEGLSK
#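 ROR gamma transcriptional activity was tracked as Gal4-UAS luciferase output in stably transfected Drosophila Schneider cells, with compound added 1 hr before 700 uM copper sulfate induction and a 20 hr ambient-temperature incubation.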
# ELG1 repair inh: qHTS screen for small molecules that inhibit ELG1-dependent DNA repair in human embryonic kidney (HEK293T) cells expressing luciferase-tagged ELG1; HEK293T ELG1-luciferase reporter, luminescence, 16 h; DNA damage induced by 5-fluorouridine; Potency, µM (doses to about 46.1 µM), for the others: top-dose activity change, negative = inhibition, hits mostly inhibitors; 330,000 compounds, 2.3% hits; AID 504467, 2011; note: nearly all actives have a fitted effect of over 55% in size
#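 Cells (2,000 per well) received 5-fluorouridine plus test compound or DMSO and were incubated 16 hr at 37 °C, 5% CO2. Luciferase activity was read by luminescence 30 min after ONE-Glo addition; signal suppression marked inhibition of damage-induced ELG1 function.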
# Starred values were filed as active, the others as inactive; ? = inconclusive; / = not tested or not shown; ! = not active in a repeat; [ ] = dose if it differs, or a comment. Calls come from the whole dose curve; as a rule, active = well fitted curve in the direction sought with a large enough effect; inconclusive = small, poorly fitted or top-dose-only effect, or another doubt; inactive = no such curve, though single readings can be large; an effect the other way counts as inactive or inconclusive. % is set by controls: 0 for no effect and ±100 for the full control effect; potency is the fitted concentration of half-maximal effect.
SMILES,TDP1 cell CPT,TDP1 cell noCPT,Gal4-VP16 FLuc,12-LOX inh,RORgamma inh,ELG1 repair inh
S=c1nc(NCc2cccc(Cl)c2)c2ccccc2[nH]1,-8%,-2%,8.9µM*,-14%,4µM*,2%
c1ccc2c(c1)ccc1ncccc12,-21%,-18%,-4%,2%,-11%,6%
COc1cccc(C(=O)N2CCC(N3C[C@H](O)C[C@H]3C(=O)NCc3ccccc3)CC2)c1,/,/,/,23%,/,/
O=C(Oc1ccc(Cl)c2cccnc12)c1cccc([N+](=O)[O-])c1,1.3µM*,0.92µM*,1.6µM*,-14%,1.1µM*,?
C[C@H]1[C@@H]2[C@@H](O)C([C@H](C)C(=O)N3CCCC3)CC[C@@]2(C)CC[C@@H]1NC(=O)COc1ccccc1 (stereo partly drawn),/,/,/,59%,/,/
c1ccc(-c2nn[nH]n2)cc1,-2%,-26%,3%,-1%,-11%,-4%
Cc1cnc(CC2CCN(C(=O)C(C)C)C2)n1C1CC1 (stereo not drawn),/,/,/,20%,/,/
C[C@@]1(O)CCN(Cc2cn[nH]c2-c2ccccc2)C[C@H]1N1CCCC1,/,/,/,75%,/,/
Cc1cccc(CNc2ccc(S(=O)(=O)N3CCCCC3)cc2)c1,21µM*,?,/,20%,/,-8%
O=C(c1cc2ccccc2[nH]1)N1CCC2(CC1)CN(c1ncccn1)CC2CO (stereo not drawn),/,/,/,18%,/,/
CCOc1ccccc1N1CCN(CC(=O)Nc2ccc(C)cc2F)CC1,/,/,/,-24%,/,/
CC(C)N[C@@H]1CC[C@@H]1NC(=O)c1ccccc1OC(F)(F)C(F)F,/,/,/,-23%,/,/
O=C(c1ccncc1)N1CC[C@H]2COC(=O)N2c2cc(F)ccc2C1,/,/,/,53%[176 µM],/,/
COc1cccc2c1OCC(C(=O)Nc1nccs1)=C2,3%,?,?,9%,11µM*,?
CCOCCCNC(=O)c1ccc(OCC)c(OCC)c1,/,/,/,9%,/,/
CC(=O)N1CCc2nc3sc(C(=O)Nc4ccccc4F)c(N)c3c(C(F)(F)F)c2C1,/,/,/,-6%,/,/
NC(N)=NC(N)=Nc1ccc(Cl)c(Cl)c1,/,/,/,8%,/,/
CCOC(=O)CSC1=NC(=O)CS1,10µM*,?,?,0%,?,2%
O=C(Nc1ccc2oc(-c3ccccc3F)nc2c1)c1ccccc1,/,/,/,-27%,/,/
COc1ccccc1-c1nn2c(-c3cc(-c4ccccc4)n[nH]3)nnc2s1,6.3µM*,4.5µM*,/,/,/,/
COc1ccc(C2C(C(=O)NCCN3CCOCC3)c3ccccc3C(=O)N2C2CCCCC2)cc1 (stereo not drawn),7.3µM*,5.2µM*,-5%,21%,?,-8%
Cc1nc(-c2ccc(S(=O)(=O)N3CCN(c4cccc(C(F)(F)F)c4)CC3)cc2)co1,?,18µM*,/,-25%,/,/
C[C@@H](CN=[N+]=[N-])CN1CC[C@H](C(C)(C)C)CCC1=O,11µM*!,13µM*!,-6%,-11%,9%,-11%
CCOc1ccccc1Nc1sc(C(=O)c2ccccc2)c(N)c1S(=O)(=O)c1ccc(C)cc1,?,5.8µM*,/,-12%,/,/
COc1ccc(C(=O)/C=C/c2ccccc2C(F)(F)F)cc1,29µM*,23µM*,23%,-9%,-26%,?
SMILES,TDP1 cell CPT,TDP1 cell noCPT,Gal4-VP16 FLuc,12-LOX inh,RORgamma inh,ELG1 repair inh
CCOc1ccc(-c2nnc(SCC(=O)c3ccccc3)n2-c2ccccc2)cc1,?,6.5µM*,/,?,/,/
COc1ccc(Nc2cc(C(=O)NCCCN(C)Cc3ccccc3)c3ccccc3n2)cc1OC,23µM*,21µM*,/,?,/,/
CCOC(=O)c1cc(=O)n2nc(-c3ccccc3F)nc2s1,?,23µM*,3%,-5%,-10%,16%
CS(=O)(=O)c1ccc(S(=O)CC(=O)Oc2ccc(Cl)cc2)c([N+](=O)[O-])c1 (stereo not drawn),1.2µM*,0.58µM*,-25%,/,4µM*,?
Cc1ccc2nc(-c3ccc(Cl)cc3)c(Cc3cccc(Cl)c3)n2c1,?,?,/,0%,/,/
CC1CCC(NC(=O)c2ccc3c(Cl)c4c(nc3c2)CCCC4)CC1 (stereo not drawn),/,/,/,7%,/,/
CC(C)N(CC(N)=O)Cc1cccc2cccnc12,/,/,/,-2%,/,/
CC(C)C(=O)Nc1nc2ccc(CCC(=O)N3CCN(c4ccc(Cl)cc4)CC3)cc2s1,/,/,/,50%,/,/
COCCNC(=O)CCn1ccc2cc(S(=O)(=O)N3CCCCCC3)ccc21,/,/,/,-19%,/,/
COc1ccc(CNC(=O)C2CCN(c3nc4ccccc4o3)CC2)cc1,/,/,/,-11%,/,/
Cc1cccc[n+]1CC(=O)Nc1ccc([N+](=O)[O-])cc1Cl,?,-11%,0%,0%,-3%,-11%
COc1ccc(S(=O)(=O)NCCc2csc(-c3ccc(F)cc3)n2)cc1,12µM*,15µM*,/,-29%,/,/
CC(C)c1ccc(CC(=O)N2CCC2(C)C(=O)Nc2ccc3c(c2)OCCO3)cc1 (stereo not drawn),-9%,?,/,1%,/,/
O=c1oc2ccccc2c(NC2CCCCC2)c1NS(=O)(=O)c1ccc(F)cc1,?,?,6%,-4%,8%,-4%
COC(=O)CC1CCCCN1CC(=O)NC(=O)NCc1ccco1 (stereo not drawn),/,/,/,1%,/,/
COCCCN=Cc1c(-c2ccccc2)[nH]n(-c2nc3ccccc3s2)c1=O,26µM*,?,?,-21%,8.9µM*,-17%
O=C(N/N=C/c1cccc(C(F)(F)F)c1)c1ccc(O)cc1,5%,-25%,?,325%,1.1µM*,17%
COc1ccc(NS(=O)(=O)c2ccc(NC(=S)NCC3CCCO3)cc2)cc1 (stereo not drawn),15µM*,?,-28%,42%,?,19%
COc1ccc(-c2nc3cnc(N4CCNCC4)nc3n(Cc3cccc(OC)c3)c2=O)cc1,6.5µM*,4.6µM*,?,?,?,/
